# Source: PubChem
# Sampled rows, rich in hits. Any-hit rate of the full collection: about 2.7%.
# Tau fluor counter – Counterscreen qHTS for Inhibitors of Tau Fibril Formation, Fluorescence Polarization | Potency, µM (series often up to 57.7 µM), for the others: at the top dose activity change, negative = decrease | tau K18 P301L Alexa594 fluorescence, heparin fibrillization | AID 1463, 2008 | 280,000 tested, 0.93% active; also: potency is read from the fitted curve at half-maximal effect; nearly all actives have a fitted effect of over 55% in size
#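 Human tau K18 P301L (15 uM unlabeled, 0.24 uM Alexa 594-labeled) in 100 mM sodium acetate pH 7 with 20 uM heparin, 6 hr at 37 C. ThT 30 uM added, 1 hr ambient; Alexa 594 FP and total fluorescence read at 555/632 nm.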
# Tau fibril FP – qHTS for Inhibitors of Tau Fibril Formation, Fluorescence Polarization; 280,000 tested, 0.39% active; K18 P301L tau heparin fibrillization, Alexa594 FP, 6 h; Potency, µM (doses to about 57.7 µM), inactives show at the top dose activity, negative = inhibition, hits mostly inhibitors; Microtubule-associated protein tau (Homo sapiens), P10636; also: potency is read from the fitted curve at half-maximal effect; nearly all actives have a fitted effect of over 55% in size
# Target sequence (P10636 561-689 P618L limits assumed): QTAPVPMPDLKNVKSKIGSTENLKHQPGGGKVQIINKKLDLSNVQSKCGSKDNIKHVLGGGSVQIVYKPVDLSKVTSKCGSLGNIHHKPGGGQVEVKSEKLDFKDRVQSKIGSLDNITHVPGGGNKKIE
#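 Human tau K18 […] P301L fragment, 15 uM unlabeled plus 0.24 uM Alexa 594-labeled tau (final), with compound and 20 uM heparin in 100 mM sodium acetate pH 7; 6 hr at 37 C, then Alexa 594 FP read.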
# Coupling enz – qHTS Assay for Inhibitors of Fructose-1,6-bisphosphate Aldolase from Giardia Lamblia: Coupling assay counterscreen. activity change, negative = inhibition, % at 58.2 µM, hits read low. coupling enzyme system counterscreen, AmpLite Red fluorescence. 290,000 tested, 0.67% active; in the data active = activity change below about -30%
#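 Fluorescence at 525 nm excitation and 598 nm emission measured inhibition of the coupled detection system without aldolase. Compounds (at 57.5 uM final) were preincubated 10 min at room temperature with coupling enzyme reagent before a 20 min substrate/AmpLite Red step.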
# Tau fibril ThT – qHTS for Inhibitors of Tau Fibril Formation, Thioflavin T Binding | recombinant tau K18 P301L, heparin-induced fibrillization, ThT fluorescence | Potency, µM (top dose mostly 57.4 µM), for the others: at the highest dose activity, negative = inhibition, usual class: inhibitors | 270,000 tested, 2.1% active; also: potency is read from the fitted curve at half-maximal effect; nearly all actives have a fitted effect of over 55% in size
#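 Fibril formation assay: tau K18 P301L at 15 uM with trace Alexa 594 label, heparin inducer 20 uM, pH 7 sodium acetate buffer, 37 C for 6 hr; endpoint ThT signal.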
# The depositor's hits bear a star; ? = inconclusive; . = no result shown; ! = a repeat was not active; [ ] = dose if it differs, or a comment. Unless noted, calls follow the shape of the dose curve; as a rule, active = well fitted curve in the direction sought with a large enough effect; inconclusive = small, poorly fitted or top-dose-only effect, or another doubt; inactive = no such curve, though single readings can be large; an effect the other way counts as inactive or inconclusive. % is scaled to controls: 0 for no effect and ±100 for the full control effect.
SMILES,Tau fluor counter,Tau fibril FP,Coupling enz,Tau fibril ThT
Fc1ccc(CNC(=S)Nc2cccc(C(F)(F)F)c2)cc1,-10%,0%,0,-4%
CC1CCc2c(sc(NC(=O)c3cc(-c4cccc(Cl)c4)on3)c2C(N)=O)C1 (configuration not stated),2%,1%,.,?
Cc1ccccc1N1CCN(S(=O)(=O)CC23CCC(CC2NC(=O)C(N)CCS(C)(=O)=O)C3(C)C)CC1 (configuration not stated),.,.,3,.
N#C/C(C(=O)c1ccccc1)=C1/SC=C(N)N1c1ccccc1,-29%,?,-11,28µM*
Cn1nc(-c2ccccc2)c(-c2ccccc2)c(C(=O)Nc2ccccc2C(N)=O)c1=O,-11%,0%,.,-7%
Cc1cc(Nc2ccccc2Cl)nc(-c2ccccc2O)n1,.,.,-2,.
COc1cccc(CNC(=O)Cc2ccc(NC(=O)N3CCSc4ncccc43)cc2)c1OC,-7%,-8%,.,2%
COc1cccc(-c2nc(SCC(=O)NC3CCCC3)c(-c3ccc(C)cc3)[nH]2)c1,11µM*[quencher],?,.,-16%
CCOc1ccccc1C1C(C#N)=C(N)SC(N)=C1C#N,-17%,-5%,-31*,?
Oc1c(Cl)cc(Cl)cc1/C=C/c1ccc2cccc(O)c2n1,?,3%,-8,?
CCOc1ccc2c(c1)C(=O)c1cc(OCC(=O)O)ccc1-2,-27%,-6%,-12,11µM*
C/C(=N\Nc1nc(C)c(C)s1)c1ccc([N+](=O)[O-])cc1,?,9%,-2,14µM*
CCn1c(O)c(N=Nc2ccc3ccccc3n2)c2ccccc21,-18%,2%,-4,4µM*
O=[N+]([O-])c1cccn2cc(-c3ccc(Br)cc3)nc12,-14%,10%,4,5µM*
COc1cc(/C=N/NC(=Nc2ccc(C)cc2)c2nc3ccccc3s2)ccc1O,11µM*[quencher],16%,2,?
CCOC(=O)N/N=C/c1ccc(N(CC)CC)cc1O,?,7%,-3,?
COc1ccc2nc(NC(=O)Nc3ccccc3)sc2c1,?,-14%,4,?
CCCCc1cc2c(cn1)=C(OC(=O)c1ccco1)C(C)(OC(=O)CC)C(=O)C=2 (configuration not stated),-5%[11.6 µM],3%[11.6 µM],-6,-10%[11.5 µM]
COc1ccc(C=O)cc1OS(=O)(=O)c1ccc(NC(C)=O)cc1,6%,12%,6,9%
O=C(/C=C/c1ccc(O)cc1)c1ccc(NC2=C(N3CCCCC3)C(=O)c3ccccc3C2=O)cc1,13µM*[quencher],?,-46*,7.9µM*
O=C(CSc1nnc(SCc2ccccc2Cl)s1)N/N=C/c1c[nH]c2ccccc12,14µM*[quencher],?,-13,-13%
COc1ccc(Nc2ncc(C(=O)N3CCN(c4cccc(Cl)c4)CC3)c3ccccc23)cc1,?,13%,.,-15%
COc1ccc(/C=N/Nc2nnc(C)n2N)cc1OC,-19%,?,-40*,28µM*
CSc1ccc(C(=O)/C=C/c2ccc(N)cc2)cc1,?,2%,3,16µM*
COc1ccc(OC)c2sc(N(Cc3cccnc3)C(C)=O)nc12,-10%,-9%,.,-7%
SMILES,Tau fluor counter,Tau fibril FP,Coupling enz,Tau fibril ThT
c1ccc(C(c2nnnn2C2CCCCC2)N2CCc3ccccc3C2)nc1 (configuration not stated),-8%,-11%,-32*,?
Nc1ccc(O)cc1C(=O)OCC(=O)c1ccc(C2CCCCC2)cc1,13µM*[quencher],-1%,-3,?
CCOc1cc(/C=C2\C(=O)N(Cc3ccc(C)cc3)C(C)=C2C(=O)OC)ccc1O,?,?,-11,25µM*
CCOc1ccc(C2C3=C(CCCC3=O)Nc3ccc4ncccc4c32)cc1 (configuration not stated),?,13%,-2,.
Nc1oc2ccccc2c(=O)c1-c1ccc2c(c1)OCO2,.,.,0,.
COc1ccc(C(=O)c2coc(-c3ccccc3C(=O)O)c2C(=O)O)cc1,6%,4%,-2,-1%
Cc1ccc2nc(SCC(=O)Nc3ccc(F)c([N+](=O)[O-])c3)[nH]c2c1,28µM*[quencher],-9%,0,?
COc1ccc(/C=C/C=C2\NC(=S)NC2=O)cc1,-11%,11%,6,2µM*
CCN(CC)CCCN1C=C2C(=O)C(C)(OC(=O)CCc3ccccc3)C(=O)C=C2C=C1c1ccc(C#N)cc1 (configuration not stated),?,?,1,13µM*!
COC(=O)C1=C(C)OC(N)=C(C#N)C1c1ccccc1 (configuration not stated),1%,2%,2,8%
CC(=O)c1sc(N/N=C/c2cccc([N+](=O)[O-])c2)nc1C,.,.,4,.
CCc1ccc(N=c2c([N+](=O)[O-])nn(-c3ccc4c(c3)OCCO4)n2O)cc1,?,11%,-5,11µM*
CC(C)(C)N/N=C/c1cc(Cl)cc([N+](=O)[O-])c1O,-8%,5%,-3,-4%
Cc1ccc(C(=O)c2cn(CC(=O)NCc3ccccc3Cl)c3nc(C)ccc3c2=O)cc1,-13%,-13%,.,-4%
CCn1nc(C)c2c(-c3ccccc3)cc(=O)n(C(C)C(=O)NCc3ccccc3OC)c21 (configuration not stated),-5%,-2%,.,-17%
CCc1ccc(/C(C)=N\Nc2ccc([N+](=O)[O-])cc2)cc1,?,-4%,-1,3.5µM*
CCn1c(O)c(/C=C2\C=Nc3ccccc32)sc1=O,-25%,5%,-4,-14%
COc1ccccc1CNc1ncnc2ccc(-c3ccccc3OC)cc12,.,.,1,.
CCOC(=O)CN1C(=O)S/C(=C/c2ccc3c(c2)n(C)c(=O)n3C)C1=O,-10%,-7%,-1,-19%
Oc1ccc2ccccc2c1N=Nc1ccc(F)cc1,-16%,-9%,0,?
COc1cc(SC)ccc1C(=O)NCCOc1ccc(Cl)cc1,-12%,6%,2,?
Brc1cc2c(cc1C1Nc3ccccc3C3C=CCC31)OCO2 (configuration not stated),?,1%,3,-16%
COc1ccccc1OCC(=O)N/N=C/C=C/c1ccc([N+](=O)[O-])o1,-21%,-4%,0,14µM*
Cc1ccc(C2(C)NC(=O)N(CC(=O)NCc3cccc(Cl)c3)C2=O)cc1 (configuration not stated),.,.,-4,.
COc1ccc(-c2c(C)nn3c4c(cnc23)C(=O)CC(c2ccccc2)C4)cc1 (configuration not stated),-12%,-8%,.,-1%
